# In the library only some 3.7% were active in any assay of this set; here they are far more common.
# NALP3 yeast inh – inhibitors of NALP3 inflammasome in yeast; Yeast reconstituted NLRP3/ASC/caspase-1, beta-gal luminescence, 24 h; inhibition, % at 10 µM; 330,000 compounds, 0.39% hits; AID 2825;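 active = inhibition of 50% or more; inactive = inhibition below 50%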
# PfHsp90 set2 – growth inhibition of yeast expressing Plasmodium Hsp90; AID 504621; inhibition, % at 9.4 µM; S. cerevisiae expressing PfHsp90, BacTiter-Glo ATP, 48 h; yeast lacking PDR1 and PDR3 efflux regulators; 310,000 compounds, 0.32% hits;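 active = every replicate shows inhibition above about 80%, whatever the replicate mean, limit read from the data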
# tim23-1 inh – inhibits growth of tim23-1 mutant yeast. S. cerevisiae tim23-1 growth, BacTiter-Glo luminescence, 24 h. inhibition, % at 20 µM. 330,000 compounds, 1.3% hits;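 active = growth inhibition of the mutant yeast at or above 50%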;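 also: temperature-sensitive mutant grown at 25 °C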
# tim10-1 inh – inhibits growth of tim10-1 mutant yeast. S. cerevisiae tim10-1 ts strain growth, BacTiter-Glo, 24 h. inhibition, % at 20 µM. 330,000 compounds, 2.2% hits. AID 463190;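 active = inhibition of at least 40%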;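 also: mutant grown at 25 °C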
# TIM10 inh – TIM10 yeast growth inhibition; inhibition, % at 10 µM; 330,000 compounds, 1.4% hits; AID 463195; S. cerevisiae TIM10 strain growth, BacTiter-Glo luminescence, 24 h;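 active = inhibition of 40% or more at the single tested concentration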;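 also: wild-type TIM10 isogenic control strain grown at permissive 25 °C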
# tim10-1 confirm – tim10-1 yeast growth inhibition, confirmed; shares compounds with tim10-1 inh; S. cerevisiae tim10-1 ts strain growth, BacTiter-Glo, 24 h; inhibition, % at 20 µM; 7,400 compounds, 56% hits; AID 463213;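 active = inhibition of yeast growth at or above a set limit in either of two repeat tests at 20 µM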;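 also: tim10-1 mutant grown at permissive 25 °C to find synthetic lethal compounds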
# Numbers stand for hits; n = inactive; x = no result given.
SMILES,NALP3 yeast inh,PfHsp90 set2,tim23-1 inh,tim10-1 inh,TIM10 inh,tim10-1 confirm
COc1ccc2[nH]c(=O)c(CN(C3CCCCC3)C(c3nnnn3Cc3ccco3)C(C)C)cc2c1 (stereo not given),n,n,n,41,n,n
CC(C)N(C(=S)Nc1cccc(C(F)(F)F)c1)C(C)c1ccccn1 (stereo not given),n,x,n,42.8,n,n
CCOC(=O)C1CCCN(C(=O)c2cc3cc4ccc(OC)cc4nc3o2)C1 (stereo not given),n,n,n,n,n,x
CCN(C(=O)c1cccc(S(=O)(=O)N(C)C)c1)C12CC3CC(CC(C3)C1)C2,n,n,n,41,n,n
NS(=O)(=O)c1ccc(CCNC(=O)c2ccc(Cl)c(S(=O)(=O)NCc3ccco3)c2)cc1,n,n,n,n,n,x
Cc1c(C(=O)Nc2c3c(nn2C(C)(C)C)CS(=O)(=O)C3)cccc1[N+](=O)[O-],n,n,n,n,n,x
CC1(C)CC(=O)C2=C(C1)N(c1cccnc1)C(N)=C(C#N)C2c1cccs1 (stereo not given),n,n,n,40,n,33
Cn1c(N/N=C/c2cc3ccccc3nc2Cl)nc2ccccc21,n,n,n,42,n,33
Cc1ccc(S(=O)(=O)NCC(c2ccco2)S(=O)(=O)c2ccccc2)cc1 (stereo not given),n,x,n,44,n,33
Cn1c2ccccc2c(=O)c2cc(C#CC3(O)CCCCC3)ccc21,n,n,n,44,n,39
CC(C)C(=O)N(c1cc2sc(=O)oc2c2ccccc12)S(=O)(=O)c1cccs1,n,n,n,46.7,n,n
C=CC(C)(C)c1c(O)c(CC=C(C)C)c(O)c2c(=O)c3ccc(O)c(O)c3oc12,n,105,n,44,n,29
COc1ccc(-c2nnc(N3CCOCC3)c3ccccc23)cc1,n,n,n,n,n,x
COc1ccc(/C=C/C(=O)Oc2ccc(C)c(C)c2)cc1OC,n,n,n,n,n,x
CC(C)COC(=O)n1c(=O)oc2cc(S(=O)(=O)N3CCCCC3)ccc21,n,x,n,41.0,n,38.3
[O-][N+]1=c2ccc(Nc3ccccc3)cc2=NC12CCCCC2,x,n,x,x,x,x
Cc1cc2ncn(C(=O)c3c(-c4ccccc4)noc3C)c2cc1C,n,n,n,41,n,n
CCOC(=O)N1CCN(C(=O)c2cccc(N3C(=O)NC4CC3(C)Oc3ccc(Cl)cc34)c2)CC1 (stereo not given),n,n,n,45,n,n
COc1ccccc1/C(C)=N/NC(=S)NCc1ccccc1,n,n,n,47,n,n
COc1cccc(C(=O)NCC(=O)N2CCC3(CC2)NCCc2[nH]cnc23)c1OC,n,n,n,n,n,x
Oc1ccc(-c2nccc(-c3ccc(Cl)cc3Cl)n2)cc1,n,n,n,42,n,34
COc1ccc(-c2onc(C)c2C)cc1S(=O)(=O)NCCc1ccco1,n,n,n,43.1,n,n
COc1ccc(-c2csc3ncn(-c4ccc(C)cc4)c(=O)c23)cc1OC,n,n,n,n,n,x
COc1cc(CN2CCN(C(O)(c3ccccc3)c3ccccc3)CC2)cc(OC)c1OC,n,n,n,n,n,x
Cc1cccc(NC(=O)CSCC(=O)Nc2cc(Cl)ccc2N2CCOCC2)c1,n,x,n,n,n,x
SMILES,NALP3 yeast inh,PfHsp90 set2,tim23-1 inh,tim10-1 inh,TIM10 inh,tim10-1 confirm
CC(C)CN(C(=O)COC(=O)CNC(=O)c1sc2ccccc2c1Cl)C1CCS(=O)(=O)C1 (stereo not given),n,x,n,n,n,x
CN1C(=S)SC(C)(C)C1(C)NO (stereo not given),n,n,n,71,n,n
COCCOc1ccc(C(F)(F)F)cc1NC(=O)c1ccccc1,n,n,n,n,n,x
COc1ccc(-c2cc(-c3ccc(Cl)cc3)n[nH]2)c(O)c1,n,n,n,41,n,45
Cc1nn(Cc2ccc(C(=O)Nc3ccccc3F)cc2)c(C)c1Cl,n,n,n,40.8,n,n
CCCCOc1ccccc1-c1cc(C(=O)O)[nH]n1,n,n,n,n,n,x
Cc1cccc(-n2c(=S)[nH]c3nc4c(cc3c2=O)COC(C)(C)C4)c1,n,x,n,n,n,x
C=CCc1c(C)nc(SC)nc1Nc1ccccc1,n,x,n,44,n,n
O=C(Cn1nc(C(=O)O)c2ccccc2c1=O)Nc1cc(S(=O)(=O)N2CCOCC2)ccc1Cl,n,n,n,n,n,x
CSc1nsc(/C=C/Nc2ccc(F)cc2)c1C#N,n,n,n,n,n,x
O=C(Nc1cccc([N+](=O)[O-])c1)N1CCCc2ccccc21,n,n,n,n,n,x
C=C(C)C1CC=C(C)/C(=N/NC(=O)CNc2ccc(OCC)cc2)C1 (stereo not given),n,n,n,42,n,n
CCc1cccc(NC(=O)CN(c2ccc(C)cc2)S(=O)(=O)c2c(C)noc2C)c1,n,n,n,49,n,36
CC1=CC2=C(OC1N(C)C)c1cccc3cccc(c13)C2=O (stereo not given),n,x,n,47,n,55
CCN(CC)C1CC(=O)N(c2cccc(Cl)c2)C1=O (stereo not given),n,126,n,45,n,56
COc1ccc(Nc2ccc(N3C(=O)CCCC3=O)cc2[N+](=O)[O-])c(OC)c1,n,n,n,n,n,x
COc1ccc(C(CNC(=O)CCNS(=O)(=O)c2ccc(C)cc2)N2CCOCC2)cc1 (stereo not given),n,n,n,n,n,x
O=C(c1ccc(CS(=O)c2cccc(Cl)c2)o1)N1CCN(C2CCCCC2)CC1 (stereo not given),n,n,n,n,n,x
Cc1c(-c2ccccc2)sc(Br)c1C(=O)N1CCOCC1,n,n,n,47.8,n,n
COc1ccc2[nH]c(C)c(CCNC(=S)Nc3ccccc3C)c2c1,n,n,n,n,n,x
COc1ccc(Cl)cc1NC(=O)CN(C)C(=O)CN1C(=O)NC(C)(c2ccc3ccccc3c2)C1=O (stereo not given),x,n,x,x,x,x
CCOC(=O)C1CCN(c2cc3c(cc2NC(=O)c2ccccc2OCC)n(C)c(=O)n3C)CC1,n,n,n,48,n,n
N#C/C(=C/c1ccc(N2CCCCCC2)o1)c1cccc(F)c1,n,n,n,61,n,57
O=S(=O)(NC1CCCCC1Nc1ccc(Cl)cc1)c1ccccc1 (stereo not given),n,n,n,n,n,x
CCN(c1ccccc1)S(=O)(=O)c1ccc(OC)c(NC(=O)Cn2cnc3c2c(=O)n(C)c(=O)n3C)c1,n,n,n,n,n,x
SMILES,NALP3 yeast inh,PfHsp90 set2,tim23-1 inh,tim10-1 inh,TIM10 inh,tim10-1 confirm
COc1ccc(NC(=O)CN(C)C(=O)c2cn(-c3ccccc3)nc2-c2ccc(Cl)cc2)cc1,n,x,n,41,n,n
CCCc1nc2ccccc2n1CCc1ccccc1,n,n,n,n,n,x
Cc1ccccc1OCCn1cc(C=O)c2ccccc21,n,n,n,n,n,x
C/C(=N/Nc1ccc([N+](=O)[O-])cc1)c1ccc(C)cc1C,n,n,n,42,n,n
Cc1ccc(C)c(N2CCN(S(=O)(=O)c3ccc(-c4cc(C)no4)s3)CC2)c1,n,n,n,n,n,x
Cc1ccc(C(=O)c2oc3ccc(Cl)cc3c2NC(=O)CN2CCN(C)CC2)cc1,n,n,n,49.0,n,n

# Compound activity from PubChem BioAssay.
